Experimental data: PubChem BioAssay (NCATS)
Inconclusive results are not listed. Entries that show only a call come without a potency. A number with no mark means an inactive call. The source made the active and inactive calls. Calls follow the shape of the dose curve; as a rule, active = well fitted curve in the direction sought with a large enough effect; inconclusive = small, poorly fitted or top-dose-only effect, or another doubt; inactive = no such curve, though single readings can be large; an effect the other way counts as inactive or inconclusive.

Tests used:
[1] = test system: Zika virus NS2B-NS3 protease; assay: Primary screen GU AMC qHTS for Zika virus inhibitors (AID 1347154); also: nearly all actives have a fitted effect of over 70% in size
Outline: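 Unlinked Zika NS2B hydrophilic domain/NS3 protease domain noncovalent complex (25 nM final) in 10 mM Tris-HCl pH 8.0, 0.01% Tween 20, with AMC peptide substrate. Fluorescence (ex 340, em 450 nm) change over 15 min, room temperature; percent inhibition fitted to 4-parameter Hill equation.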

[2] = Primary qHTS for small molecule stabilizers of the endoplasmic reticulum resident proteome: Secreted ER Calcium Modulated Protein (SERCaMP) assay (AID 1508630)
Outline: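 GLuc-SERCaMP-expressing SH-SY5Y cells, pretreated 16 h with compound, are challenged with thapsigargin to empty ER calcium stores; after 4 h, coelenterazine is added directly to the medium and luminescence is imaged.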

Row | Compound | Potency [1] | Potency [2] | activity change, negative = inhibition [1] | activity change, negative = inhibition [2]
1 | O=C(NC1CCCCC1)c1cn(CCN2CCOCC2)c2cc(Cl)ccc2c1=O | inactive | inactive |  | 
2 | O[C@@H]1CCCC[C@@H]1N1CCC(c2ccccc2)CC1 | inactive | inactive |  | 
3 | C[C@H](NC(=O)[C@@H](N)Cc1ccc(O)cc1)C(=O)N[C@@H](Cc1ccccc1)C(=O)NCC(=O)N[C@@H](Cc1ccc(O)cc1)C(=O)N1CCC[C@H]1C(=O)N[C@@H](CO)C(N)=O |  |  | 8.07% [at 6.83 µM] | -16.9% [at 3.88 µM]
4 | CCCCCCCCCCCCCCCC(=O)OC[C@H](COP(=O)([O-])OCC[N+](C)(C)C)OC(C)=O |  |  | 9.56% [at 6.83 µM] | -14.9% [at 3.88 µM]
5 | NCCCC[C@H](NC(=O)[C@H](Cc1ccccc1)NC(=O)[C@H](CCCN=C(N)N)NC(=O)[C@@H](N)Cc1ccc(O)cc1)C(N)=O |  |  | 9.11% [at 6.83 µM] | -26.5% [at 3.88 µM]
6 | c1ccc(C2CNCc3ccccc32)cc1 (configuration not stated) | inactive | inactive |  | 
7 | CC[C@H](C)[C@H](NC(=O)[C@H](CCCN=C(N)N)NC(=O)[C@H](CCCN=C(N)N)NC(=O)[C@H](CC(C)C)NC(=O)[C@H](Cc1ccccc1)NC(=O)CNC(=O)CNC(=O)[C@@H](N)Cc1ccc(O)cc1)C(=O)O |  |  | 10.8% [at 6.83 µM] | -13% [at 3.88 µM]
8 | NCC(CC(=O)O)c1ccc(Cl)s1 (configuration not stated) | inactive | inactive |  | 
9 | NCC(CS(=O)(=O)O)c1ccc(Cl)cc1 (configuration not stated) | inactive | inactive |  | 
10 | O=C(O)CCC(CP(=O)(O)O)C(=O)O (configuration not stated) | inactive | inactive |  | 
11 | CC[C@H](C)[C@H](NC(=O)[C@H](CCCN=C(N)N)NC(=O)[C@H](CCCN=C(N)N)NC(=O)[C@H](CC(C)C)NC(=O)[C@H](Cc1ccccc1)NC(=O)CNC(=O)CNC(=O)[C@@H](N)Cc1ccc(O)cc1)C(=O)N[C@@H](CCCN=C(N)N)C(=O)N1CCC[C@H]1C(=O)N[C@@H](CCCCN)C(=O)N[C@@H](CC(C)C)C(=O)N[C@@H](CCCCN)C(=O)O |  |  | 3.59% [at 6.83 µM] | -25.4% [at 3.88 µM]
12 | CC(C)[C@]1(O)[C@@H](OC(=O)c2ccc[nH]2)[C@@]2(O)[C@@]3(C)C[C@]4(O)O[C@@]5([C@H](O)[C@@H](C)CC[C@]35O)[C@@]2(O)C41C | inactive | inactive |  | 
13 | C[C@@H]1O[C@H](C[N+](C)(C)C)C[C@@H]1O | inactive | inactive |  | 
14 | CC1OC(=O)[C@@H](C(C)C)NC(=O)C(C(C)C)OC(=O)[C@H](C(C)C)NC(=O)C(C)OC(=O)[C@@H](C(C)C)NC(=O)C(C(C)C)OC(=O)[C@H](C(C)C)NC(=O)C(C)OC(=O)[C@@H](C(C)C)NC(=O)C(C(C)C)OC(=O)[C@H](C(C)C)NC1=O (some centres not stated) | inactive | inactive |  | 
15 | COc1ccc2c(CCN)c[nH]c2c1 | inactive | inactive |  | 
16 | CC1CCC2C(C)C(=O)OC3O[C@]4(C)CCC1[C@@]32OO4 (some centres not stated) | inactive | inactive |  | 
17 | CCCCCCCCCCCCCCCCOC[C@@H](O)COP(=O)([O-])OCC[N+](C)(C)C |  |  | 3.47% [at 6.83 µM] | 13.1% [at 3.88 µM]
18 | O=C(O)C1CN(CP(=O)(O)O)CCN1 (configuration not stated) | inactive | inactive |  | 
19 | NCCc1cccc(O)c1 | inactive | inactive |  | 
20 | C[C@]12CCC3C(CC[C@H]4C[C@H](O)CC[C@]34C)[C@@H]1CC[C@@H]2C(=O)CO (some centres not stated) | inactive | inactive |  | 
21 | CCCCC[C@@H](/C=C/C=C\CCCCCCCC(=O)O)OO |  |  | 3.22% [at 0.59 µM] | -19.4% [at 0.478 µM]
22 | H-YPFVEPI-OH |  |  | -10.5% [at 6.83 µM] | -11.8% [at 3.88 µM]
23 | O=C1CSC(c2ccccc2Cl)c2cc(Cl)ccc2N1 (configuration not stated) | inactive | inactive |  | 
24 | CC(C)C[C@H](NC(=O)[C@H](Cc1ccccc1)NC(=O)CNC(=O)[C@@H](NC(=O)[C@@H](N)Cc1ccc(O)cc1)[C@H](C)O)C(=O)N[C@H](C(=O)O)[C@H](C)O |  |  | 4.9% [at 6.83 µM] | -27.9% [at 3.88 µM]
25 | CC1(C)[C@@H](O)C[C@H]2[C@](C)(O)[C@@H]3CC[C@H]4[C@@H](O)[C@@]3(C[C@@H](O)[C@@]21O)C[C@@]4(C)O | inactive | inactive |  | 
26 | CCCCCCCCCCCCCCCCOC[C@H](COP(=O)([O-])OCC[N+](C)(C)C)OC(C)=O |  |  | -0.0514% [at 6.83 µM] | -28.3% [at 3.88 µM]
